# In paper PMC7862700, “An all-to-all approach to the identification of sequence-specific readers for epigenetic DNA modifications on cytosine”:
# Assays:
# Test in all cases: DAPPL (digital affinity profiling via proximity ligation, sequencing); 10 mM Tris-HCl pH 7.5, 50 mM NaCl, 1 mM DTT, 4% glycerol, room temperature, 30 min; GST-TFs on glutathione beads, 16-mer random dsDNA library, 0.1% formaldehyde crosslink after washing; high values mean tight binding
# FEV = target: T1, FEV (Homo sapiens, UniProt Q99581 1-238); settings: protein: recombinant; tags: N-terminal GST; dsDNA, one strand shown
# T1 sequence: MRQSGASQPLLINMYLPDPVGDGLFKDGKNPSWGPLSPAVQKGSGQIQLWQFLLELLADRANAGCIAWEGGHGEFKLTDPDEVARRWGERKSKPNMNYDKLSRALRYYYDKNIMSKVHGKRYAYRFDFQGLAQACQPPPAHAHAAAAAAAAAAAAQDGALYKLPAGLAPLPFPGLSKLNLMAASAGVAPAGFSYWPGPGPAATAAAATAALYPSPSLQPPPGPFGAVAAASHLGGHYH
# In short: (§1)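 Yeast served to express human transcription factors as GST fusions, which were then captured on glutathione beads and labelled with DNA barcodes. Pooled with a tag-only sample, they were incubated with 200 nmole of a 16-mer random double-stranded DNA library for 30 min at room temperature in Tris/NaCl/DTT/glycerol buffer, washed, crosslinked with 0.1% formaldehyde, ligated by proximity, amplified by PCR and sequenced. Dividing each hexamer's read frequency for a factor by its frequency for the tag-only sample gives the binding signal.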
# ETV5 = ETV5 (Homo sapiens, UniProt P41161 1-510); settings: protein: recombinant; tags: N-terminal GST; dsDNA, one strand shown
# Chain of ETV5 (P41161 whole entry): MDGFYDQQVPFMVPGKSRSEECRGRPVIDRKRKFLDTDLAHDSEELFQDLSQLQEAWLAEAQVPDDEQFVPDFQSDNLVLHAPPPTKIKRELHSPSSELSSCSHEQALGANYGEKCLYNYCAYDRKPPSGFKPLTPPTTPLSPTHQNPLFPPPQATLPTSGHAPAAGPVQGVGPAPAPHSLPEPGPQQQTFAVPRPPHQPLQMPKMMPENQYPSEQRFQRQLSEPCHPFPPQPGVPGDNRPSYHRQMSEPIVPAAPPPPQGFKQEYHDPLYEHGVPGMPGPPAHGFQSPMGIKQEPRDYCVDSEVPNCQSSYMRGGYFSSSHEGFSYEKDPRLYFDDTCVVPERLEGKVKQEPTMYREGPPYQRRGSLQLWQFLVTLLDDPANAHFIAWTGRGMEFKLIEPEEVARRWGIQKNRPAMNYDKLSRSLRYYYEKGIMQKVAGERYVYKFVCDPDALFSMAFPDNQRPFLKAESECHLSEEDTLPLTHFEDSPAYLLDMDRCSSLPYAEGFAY
# In short: as §1
# HSF1 = HSF1 (Homo sapiens, UniProt Q00613 1-529); settings: protein: recombinant; tags: N-terminal GST; chain copies: 3; dsDNA, one strand shown
# Chain of HSF1 (Q00613 whole entry): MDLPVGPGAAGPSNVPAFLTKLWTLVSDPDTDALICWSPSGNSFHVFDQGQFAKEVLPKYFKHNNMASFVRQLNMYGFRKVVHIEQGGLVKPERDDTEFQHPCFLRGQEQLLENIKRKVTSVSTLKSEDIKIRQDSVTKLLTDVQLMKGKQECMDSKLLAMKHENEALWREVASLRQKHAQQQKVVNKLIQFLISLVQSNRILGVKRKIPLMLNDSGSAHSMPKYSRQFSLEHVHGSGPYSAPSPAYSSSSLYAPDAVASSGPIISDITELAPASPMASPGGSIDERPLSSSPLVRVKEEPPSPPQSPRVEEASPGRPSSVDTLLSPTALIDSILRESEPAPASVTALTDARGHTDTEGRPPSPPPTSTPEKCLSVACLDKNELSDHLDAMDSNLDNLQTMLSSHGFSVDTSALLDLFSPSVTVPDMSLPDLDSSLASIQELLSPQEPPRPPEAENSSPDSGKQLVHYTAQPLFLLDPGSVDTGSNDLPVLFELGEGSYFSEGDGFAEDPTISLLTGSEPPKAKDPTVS
# In short: as §1
# SPIC = target: T2, SPIC (Homo sapiens, UniProt Q8N5J4 1-248); settings: protein: recombinant; tags: N-terminal GST; dsDNA, one strand shown
# T2 sequence: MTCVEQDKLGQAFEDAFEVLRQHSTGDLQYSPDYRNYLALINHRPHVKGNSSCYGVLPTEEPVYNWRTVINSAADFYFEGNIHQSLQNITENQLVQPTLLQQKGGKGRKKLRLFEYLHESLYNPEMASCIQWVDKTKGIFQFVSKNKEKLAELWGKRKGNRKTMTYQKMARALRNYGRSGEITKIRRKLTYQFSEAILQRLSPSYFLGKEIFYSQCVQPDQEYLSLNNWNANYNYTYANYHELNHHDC
# In short: as §1
# ELF4 = ELF4 (Homo sapiens, UniProt Q99607 1-663); settings: protein: recombinant; tags: N-terminal GST; dsDNA, one strand shown
# Chain of ELF4 (Q99607 whole entry): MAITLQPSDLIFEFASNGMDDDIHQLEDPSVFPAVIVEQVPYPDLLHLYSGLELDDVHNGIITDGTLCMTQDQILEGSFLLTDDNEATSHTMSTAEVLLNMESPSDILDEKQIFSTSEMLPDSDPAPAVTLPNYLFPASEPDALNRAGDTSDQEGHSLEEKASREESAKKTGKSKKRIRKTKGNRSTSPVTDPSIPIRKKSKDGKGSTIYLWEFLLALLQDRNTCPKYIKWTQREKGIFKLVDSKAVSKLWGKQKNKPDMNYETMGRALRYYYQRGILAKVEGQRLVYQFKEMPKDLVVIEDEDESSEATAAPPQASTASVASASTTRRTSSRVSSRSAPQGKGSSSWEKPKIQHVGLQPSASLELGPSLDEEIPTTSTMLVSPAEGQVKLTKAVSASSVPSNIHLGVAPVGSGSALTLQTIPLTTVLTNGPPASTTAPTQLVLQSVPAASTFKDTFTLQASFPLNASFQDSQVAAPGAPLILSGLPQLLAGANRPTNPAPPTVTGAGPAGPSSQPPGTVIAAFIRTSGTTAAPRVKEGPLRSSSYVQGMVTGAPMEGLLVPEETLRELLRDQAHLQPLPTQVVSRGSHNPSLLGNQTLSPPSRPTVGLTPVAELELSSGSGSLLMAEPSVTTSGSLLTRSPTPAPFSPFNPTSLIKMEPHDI
# In short: as §1
# ELK4 = target: T3, ELK4 (Homo sapiens, UniProt P28324-2 1-405); settings: protein: recombinant; tags: N-terminal GST; dsDNA, one strand shown
# T3 sequence: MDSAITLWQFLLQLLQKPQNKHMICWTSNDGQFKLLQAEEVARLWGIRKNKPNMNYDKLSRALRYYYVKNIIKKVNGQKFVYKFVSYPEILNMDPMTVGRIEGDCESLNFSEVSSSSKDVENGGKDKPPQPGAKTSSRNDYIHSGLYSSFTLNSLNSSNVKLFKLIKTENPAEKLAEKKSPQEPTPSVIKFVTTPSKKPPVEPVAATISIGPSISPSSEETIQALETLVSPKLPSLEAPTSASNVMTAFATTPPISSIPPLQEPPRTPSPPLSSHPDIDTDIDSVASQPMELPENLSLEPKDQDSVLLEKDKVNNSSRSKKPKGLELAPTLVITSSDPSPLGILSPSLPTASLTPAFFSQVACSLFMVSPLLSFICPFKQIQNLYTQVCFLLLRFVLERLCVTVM
# In short: as §1
# ETV2 = target: T4, ETV2 (Homo sapiens, UniProt O00321 1-342); settings: protein: recombinant; tags: N-terminal GST; dsDNA, one strand shown
# T4 sequence: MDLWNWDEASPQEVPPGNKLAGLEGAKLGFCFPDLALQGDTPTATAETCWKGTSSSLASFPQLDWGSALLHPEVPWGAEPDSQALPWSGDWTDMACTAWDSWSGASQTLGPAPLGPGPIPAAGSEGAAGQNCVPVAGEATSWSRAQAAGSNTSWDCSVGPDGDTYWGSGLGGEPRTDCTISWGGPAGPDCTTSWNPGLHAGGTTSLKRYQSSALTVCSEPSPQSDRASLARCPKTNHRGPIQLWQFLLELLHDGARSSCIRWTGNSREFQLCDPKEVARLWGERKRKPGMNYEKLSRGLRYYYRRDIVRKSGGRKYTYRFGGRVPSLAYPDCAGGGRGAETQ
# In short: as §1
# ELF3 = target: T5, ELF3 (Homo sapiens, UniProt P78545 1-371); settings: protein: recombinant; tags: N-terminal GST; dsDNA, one strand shown
# T5 sequence: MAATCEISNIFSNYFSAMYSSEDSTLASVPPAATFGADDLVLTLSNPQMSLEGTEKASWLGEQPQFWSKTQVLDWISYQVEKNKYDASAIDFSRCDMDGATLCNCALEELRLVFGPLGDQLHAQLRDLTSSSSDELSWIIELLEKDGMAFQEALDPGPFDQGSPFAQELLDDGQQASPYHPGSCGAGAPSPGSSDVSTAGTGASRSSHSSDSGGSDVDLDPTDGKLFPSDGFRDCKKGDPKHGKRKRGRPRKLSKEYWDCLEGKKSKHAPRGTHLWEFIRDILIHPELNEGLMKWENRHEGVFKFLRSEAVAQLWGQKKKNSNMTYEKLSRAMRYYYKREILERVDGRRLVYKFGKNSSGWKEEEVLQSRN
# In short: as §1
# CRX = CRX (Homo sapiens, UniProt O43186 1-299); settings: protein: recombinant; tags: N-terminal GST; dsDNA, one strand shown
# Chain of CRX (O43186 whole entry): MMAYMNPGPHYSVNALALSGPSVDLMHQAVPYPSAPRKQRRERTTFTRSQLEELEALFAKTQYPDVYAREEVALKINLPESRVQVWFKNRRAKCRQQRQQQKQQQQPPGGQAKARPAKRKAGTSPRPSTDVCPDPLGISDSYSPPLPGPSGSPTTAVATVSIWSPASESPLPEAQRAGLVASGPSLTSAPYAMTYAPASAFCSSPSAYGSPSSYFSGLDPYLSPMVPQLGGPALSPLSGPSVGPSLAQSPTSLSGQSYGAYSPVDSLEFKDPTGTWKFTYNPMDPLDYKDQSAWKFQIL
# In short: as §1
# ETV1 = ETV1 (Homo sapiens, UniProt P50549 1-477); settings: protein: recombinant; tags: N-terminal GST; dsDNA, one strand shown
# Chain of ETV1 (P50549 whole entry): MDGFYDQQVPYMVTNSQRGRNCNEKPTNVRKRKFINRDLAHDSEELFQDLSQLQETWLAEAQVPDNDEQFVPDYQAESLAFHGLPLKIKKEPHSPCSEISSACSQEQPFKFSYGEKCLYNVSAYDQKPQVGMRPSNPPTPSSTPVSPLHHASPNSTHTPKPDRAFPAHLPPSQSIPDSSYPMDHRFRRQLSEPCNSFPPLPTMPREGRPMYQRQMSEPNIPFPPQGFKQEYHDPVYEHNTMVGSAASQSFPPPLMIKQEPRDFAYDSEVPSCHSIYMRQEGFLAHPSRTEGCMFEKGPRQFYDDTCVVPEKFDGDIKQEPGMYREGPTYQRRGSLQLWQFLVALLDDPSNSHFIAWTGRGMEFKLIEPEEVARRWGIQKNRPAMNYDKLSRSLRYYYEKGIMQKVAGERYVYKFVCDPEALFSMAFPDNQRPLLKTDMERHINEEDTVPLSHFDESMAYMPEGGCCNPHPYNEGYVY
# In short: as §1
Sequence,binding signal (FEV),binding signal (ETV5),binding signal (HSF1),binding signal (SPIC),binding signal (ELF4),binding signal (ELK4),binding signal (ETV2),binding signal (ELF3),binding signal (CRX),binding signal (ETV1)
AAAGAT,"1.15 fold enrichment (6-mer frequency, TF over GST control)","1.25 fold enrichment (6-mer frequency, TF over GST control)","1.67 fold enrichment (6-mer frequency, TF over GST control)","1.22 fold enrichment (6-mer frequency, TF over GST control)","1.24 fold enrichment (6-mer frequency, TF over GST control)","1.24 fold enrichment (6-mer frequency, TF over GST control)","1.17 fold enrichment (6-mer frequency, TF over GST control)","1.16 fold enrichment (6-mer frequency, TF over GST control)","1.75 fold enrichment (6-mer frequency, TF over GST control)","1.27 fold enrichment (6-mer frequency, TF over GST control)"
TTTTGA,"1 fold enrichment (6-mer frequency, TF over GST control)","1.19 fold enrichment (6-mer frequency, TF over GST control)","1.12 fold enrichment (6-mer frequency, TF over GST control)","1.21 fold enrichment (6-mer frequency, TF over GST control)","1.19 fold enrichment (6-mer frequency, TF over GST control)","1.22 fold enrichment (6-mer frequency, TF over GST control)","1.2 fold enrichment (6-mer frequency, TF over GST control)","1.25 fold enrichment (6-mer frequency, TF over GST control)","1.17 fold enrichment (6-mer frequency, TF over GST control)","1.13 fold enrichment (6-mer frequency, TF over GST control)"
ATATTG,"1.33 fold enrichment (6-mer frequency, TF over GST control)","1.37 fold enrichment (6-mer frequency, TF over GST control)","1.19 fold enrichment (6-mer frequency, TF over GST control)","1.41 fold enrichment (6-mer frequency, TF over GST control)","1.37 fold enrichment (6-mer frequency, TF over GST control)","1.24 fold enrichment (6-mer frequency, TF over GST control)","1.48 fold enrichment (6-mer frequency, TF over GST control)","1.25 fold enrichment (6-mer frequency, TF over GST control)","1.28 fold enrichment (6-mer frequency, TF over GST control)","1.32 fold enrichment (6-mer frequency, TF over GST control)"
CCGAAA,"1.17 fold enrichment (6-mer frequency, TF over GST control)","1.25 fold enrichment (6-mer frequency, TF over GST control)","1.73 fold enrichment (6-mer frequency, TF over GST control)","1.31 fold enrichment (6-mer frequency, TF over GST control)","1.2 fold enrichment (6-mer frequency, TF over GST control)","1.14 fold enrichment (6-mer frequency, TF over GST control)","1.27 fold enrichment (6-mer frequency, TF over GST control)","1.17 fold enrichment (6-mer frequency, TF over GST control)","1.28 fold enrichment (6-mer frequency, TF over GST control)","1.23 fold enrichment (6-mer frequency, TF over GST control)"
TGTTTA,"1.12 fold enrichment (6-mer frequency, TF over GST control)","1.19 fold enrichment (6-mer frequency, TF over GST control)","1.12 fold enrichment (6-mer frequency, TF over GST control)","1.05 fold enrichment (6-mer frequency, TF over GST control)","1.11 fold enrichment (6-mer frequency, TF over GST control)","1.25 fold enrichment (6-mer frequency, TF over GST control)","1.04 fold enrichment (6-mer frequency, TF over GST control)","1.22 fold enrichment (6-mer frequency, TF over GST control)","1.25 fold enrichment (6-mer frequency, TF over GST control)","1.09 fold enrichment (6-mer frequency, TF over GST control)"
TACGCC,"1.25 fold enrichment (6-mer frequency, TF over GST control)","1.26 fold enrichment (6-mer frequency, TF over GST control)","1.17 fold enrichment (6-mer frequency, TF over GST control)","1.32 fold enrichment (6-mer frequency, TF over GST control)","1.29 fold enrichment (6-mer frequency, TF over GST control)","1.24 fold enrichment (6-mer frequency, TF over GST control)","1.02 fold enrichment (6-mer frequency, TF over GST control)","1.14 fold enrichment (6-mer frequency, TF over GST control)","1.2 fold enrichment (6-mer frequency, TF over GST control)","1.22 fold enrichment (6-mer frequency, TF over GST control)"
TTGAGC,"1 fold enrichment (6-mer frequency, TF over GST control)","1.03 fold enrichment (6-mer frequency, TF over GST control)","1.03 fold enrichment (6-mer frequency, TF over GST control)","1.18 fold enrichment (6-mer frequency, TF over GST control)","1.06 fold enrichment (6-mer frequency, TF over GST control)","1.04 fold enrichment (6-mer frequency, TF over GST control)","1.07 fold enrichment (6-mer frequency, TF over GST control)","1.13 fold enrichment (6-mer frequency, TF over GST control)","1.28 fold enrichment (6-mer frequency, TF over GST control)","1.1 fold enrichment (6-mer frequency, TF over GST control)"
